Measurements published in article PMC4336329 (PLoS ONE, 2015).
In all, about 310,000 compounds went through this assay and about 14,000 (4.5%) showed an effect of 50% or more. Effects have a minus sign here. For the sample, strong results were picked, then their nearest neighbours and some compounds at random.
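Note: peak tail current of the secondary pulse compared with the same well before compound.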

The compounds below were run against human ether-à-go-go-related gene (hERG) potassium channel (human, UniProt Q12809) (assay: primary screen, population patch clamp on CHO cells stably expressing hERG; higher = less effect of the substance).
Sequence of human ether-à-go-go-related gene (hERG) potassium channel (Q12809 whole entry, looked up): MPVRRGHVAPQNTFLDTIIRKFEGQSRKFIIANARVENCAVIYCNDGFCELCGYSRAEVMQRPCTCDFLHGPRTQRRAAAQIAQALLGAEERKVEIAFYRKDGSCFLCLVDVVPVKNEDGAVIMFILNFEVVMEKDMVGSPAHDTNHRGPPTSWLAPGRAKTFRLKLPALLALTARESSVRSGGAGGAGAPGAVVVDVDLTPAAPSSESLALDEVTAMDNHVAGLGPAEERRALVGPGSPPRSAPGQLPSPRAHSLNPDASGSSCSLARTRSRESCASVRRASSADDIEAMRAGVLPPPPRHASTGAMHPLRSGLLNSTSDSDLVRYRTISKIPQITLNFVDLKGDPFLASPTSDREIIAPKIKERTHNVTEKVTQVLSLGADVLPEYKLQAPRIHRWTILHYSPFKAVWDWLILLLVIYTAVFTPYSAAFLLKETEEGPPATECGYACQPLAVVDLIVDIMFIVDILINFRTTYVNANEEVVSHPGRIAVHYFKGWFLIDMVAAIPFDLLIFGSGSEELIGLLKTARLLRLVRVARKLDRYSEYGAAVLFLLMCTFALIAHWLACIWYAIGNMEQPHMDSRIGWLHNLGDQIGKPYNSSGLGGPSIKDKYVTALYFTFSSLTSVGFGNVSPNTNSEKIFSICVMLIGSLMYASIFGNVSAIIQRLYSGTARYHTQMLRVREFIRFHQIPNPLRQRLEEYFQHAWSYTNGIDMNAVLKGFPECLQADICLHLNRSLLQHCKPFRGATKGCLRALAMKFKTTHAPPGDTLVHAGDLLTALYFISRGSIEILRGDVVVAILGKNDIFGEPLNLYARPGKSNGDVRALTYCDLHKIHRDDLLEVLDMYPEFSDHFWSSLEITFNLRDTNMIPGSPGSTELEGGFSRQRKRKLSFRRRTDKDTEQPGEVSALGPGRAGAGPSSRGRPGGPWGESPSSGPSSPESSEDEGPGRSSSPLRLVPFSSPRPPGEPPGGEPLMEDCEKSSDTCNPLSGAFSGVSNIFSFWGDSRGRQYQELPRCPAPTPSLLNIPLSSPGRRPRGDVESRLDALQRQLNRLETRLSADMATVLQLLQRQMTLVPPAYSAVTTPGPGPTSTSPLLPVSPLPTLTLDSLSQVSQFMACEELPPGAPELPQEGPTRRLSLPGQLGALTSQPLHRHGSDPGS
For `O=C(Cn1cc2c(n1)CCCC2)N1CCCC1`, the “hERG current change (%, negative = inhibition) at 10uM” value was 5.98%.
For `CC1CN(c2ncnc3c2c(-c2ccccc2)cn3-c2ccc(F)cc2)CC(C)O1` (stereo not shown), the “hERG current change (%, negative = inhibition) at 10uM” value was 12%.
`O=C(NC1CCN(Cc2ccccc2)CC1)c1cccc(S(=O)(=O)Nc2ccc(F)cc2)c1` was tested, and the “hERG current change (%, negative = inhibition) at 10uM” value was -63.8%.
In the case of `C/C(=N\NC(=O)c1c(Br)c(C)nn1C)c1cccc(NC(=O)c2ccccc2C)c1`, the “hERG current change (%, negative = inhibition) at 10uM” value is reported as -4.71%.
With `N#C/C(=C\c1ccc(N2CCCCC2)o1)C(N)=O` the “hERG current change (%, negative = inhibition) at 10uM” value was 7.71%.
In the case of `CCn1c(CNC(=O)c2cccnc2)cc2ccccc21`, the “hERG current change (%, negative = inhibition) at 10uM” value is reported as 2.41%.
`CCOc1ccc(N2CC(C(=O)N3CCCCC3)CC2=O)cc1` (stereo not shown) was tested, and the “hERG current change (%, negative = inhibition) at 10uM” value was 18.6%.
In the case of `CCCCc1cc(=O)oc2cc(C)cc(OCC(=O)Nc3cccnc3)c12`, the “hERG current change (%, negative = inhibition) at 10uM” value is reported as 26.7%.
With `COc1ccccc1NS(=O)(=O)c1cc(NC(=O)C2CC2)ccc1N1CCOCC1` the “hERG current change (%, negative = inhibition) at 10uM” value was 45.4%.
For `CCCCOC(=O)c1cc(=O)[nH]c2ccc(C)cc12`, the “hERG current change (%, negative = inhibition) at 10uM” value was 5.6%.
`CCCN1CCC(=O)N([C@H](CSc2ccc(Br)cc2)Cc2ccccc2)CC1` was tested, and the “hERG current change (%, negative = inhibition) at 10uM” value was -71.2%.
`CCCCS(=O)CC(COC)OC(=O)c1ccccc1` (stereo not shown) was tested, and the “hERG current change (%, negative = inhibition) at 10uM” value was 2.46%.
`Cc1cc(OCC(=O)NC2CCN(Cc3ccccc3)CC2)c2c(C)cc(=O)oc2c1` was tested, and the “hERG current change (%, negative = inhibition) at 10uM” value was -21.4%.
In the case of `CCOC(=O)c1c(C)cc(C)n2c1nc1ccccc12`, the “hERG current change (%, negative = inhibition) at 10uM” value is reported as -38.8%.
For `O=C(NCCN1C(=O)S/C(=C\c2ccc(Cl)c(Cl)c2)C1=O)c1cnccn1`, the “hERG current change (%, negative = inhibition) at 10uM” value was 1.98%.
With `CCOC(=O)c1ccc2ncc(C(=O)OCC)c(NCCN3CCOCC3)c2c1` the “hERG current change (%, negative = inhibition) at 10uM” value was -48.5%.
With `CCn1c(=O)cc(SCC(=O)N2CCN(c3ccccc3F)CC2)c2ccccc21` the “hERG current change (%, negative = inhibition) at 10uM” value was -21.7%.
For `COc1ccc(-c2cn[nH]c2-c2ccc(OCC(=O)NN)cc2O)cc1`, the “hERG current change (%, negative = inhibition) at 10uM” value was 17.4%.
In the case of `COc1ccc(N2CCN(C3CCCN(C(=O)CSC)C3)CC2)cc1` (stereo not shown), the “hERG current change (%, negative = inhibition) at 10uM” value is reported as 3.1%.
In the case of `CC(C)(C)C(=O)Cn1c(=O)n(-c2ccc(F)cc2F)c(=O)c2sccc21`, the “hERG current change (%, negative = inhibition) at 10uM” value is reported as 4.28%.
`O=C1CCC(C(=O)N2CCCCCC2)CN1CCc1ccc(Cl)cc1` (stereo not shown) was tested, and the “hERG current change (%, negative = inhibition) at 10uM” value was -28.9%.
In the case of `Cn1c(=O)[nH]c(=O)c2c1nc(SCCN1CCOCC1)n2Cc1ccccc1`, the “hERG current change (%, negative = inhibition) at 10uM” value is reported as -54.4%.
`CCOC(=O)CCSc1nc2c(c(C(F)(F)F)c1C#N)CCC2` was tested, and the “hERG current change (%, negative = inhibition) at 10uM” value was 3.58%.
With `Cc1cc(N2CCCC(C(=O)Nc3cccc4ccccc34)C2)n2ncnc2n1` (stereo not shown) the “hERG current change (%, negative = inhibition) at 10uM” value was -61.9%.
For `NC(=O)CSc1nc2scc(-c3ccc(Cl)cc3)c2c(=O)n1Cc1ccccc1`, the “hERG current change (%, negative = inhibition) at 10uM” value was 33.1%.
With `COc1ccc(OC)c(S(=O)(=O)Nc2c(F)cccc2F)c1` the “hERG current change (%, negative = inhibition) at 10uM” value was 16%.
`Cl.Clc1ccc(COc2ccccc2CNCc2cccnc2)cc1` was tested, and the “hERG current change (%, negative = inhibition) at 10uM” value was -31.1%.
For `COc1ccccc1CCCNC(=O)C1CCC(=O)N(CCc2ccc(Cl)cc2)C1` (stereo not shown), the “hERG current change (%, negative = inhibition) at 10uM” value was -60.5%.
With `Cc1ccc(NS(=O)(=O)c2ccc(C(=O)N3CCC3)cc2)cc1` the “hERG current change (%, negative = inhibition) at 10uM” value was 15.7%.
`O=C(Nc1ccnn1C1CCN(Cc2cc(Cl)ccc2O)CC1)C1CC1` was tested, and the “hERG current change (%, negative = inhibition) at 10uM” value was -55%.
`CCN1CCn2c3c(c4cc(Cl)ccc42)CCCC31.Cl` (stereo not shown) was tested, and the “hERG current change (%, negative = inhibition) at 10uM” value was -39.1%.
For `CC(C)C(=O)Nc1ncc2c(n1)CC(c1cccs1)CC2=O` (stereo not shown), the “hERG current change (%, negative = inhibition) at 10uM” value was -17.3%.
For `CSCCC(NC(=O)c1ccc(Cl)cc1Cl)C(=O)OC(C)C(=O)NCc1ccco1` (stereo not shown), the “hERG current change (%, negative = inhibition) at 10uM” value was -51.8%.
For `OC(CN1CC=C(c2ccccc2)CC1)c1ccccc1` (stereo not shown), the “hERG current change (%, negative = inhibition) at 10uM” value was -33%.
With `COc1ccccc1OCC(=O)Nc1cccc(S(=O)(=O)NC2=NCCCCC2)c1` the “hERG current change (%, negative = inhibition) at 10uM” value was -4.65%.
In the case of `O=C(O)CN1CCN(Cc2ccccc2F)C1=O`, the “hERG current change (%, negative = inhibition) at 10uM” value is reported as 24.7%.
With `Brc1ccc(-c2ccccc2)cc1` the “hERG current change (%, negative = inhibition) at 10uM” value was 0.132%.
For `COc1ccc(OC)c(C(=O)NC(CC(N)=O)c2ccc(NCCN3CCCC3)c([N+](=O)[O-])c2)c1` (stereo not shown), the “hERG current change (%, negative = inhibition) at 10uM” value was 8.75%.
For `Cc1ccc2[nH]c3c(NCCCN4CCCC4=O)ncnc3c2c1`, the “hERG current change (%, negative = inhibition) at 10uM” value was -13.7%.
For `O=C(CN1C(=O)C2C3C=CC(C4CC34)C2C1=O)Nc1cccc2ncccc12` (stereo not shown), the “hERG current change (%, negative = inhibition) at 10uM” value was 0.881%.
`Cc1csc(SCC(=O)Nc2nc(-c3ccccc3)cs2)n1` was tested, and the “hERG current change (%, negative = inhibition) at 10uM” value was -8.35%.
For `Cc1cccc(-n2cc(CNCCc3nc(C)cc(C)n3)c(-c3cccc(F)c3)n2)c1`, the “hERG current change (%, negative = inhibition) at 10uM” value was -67.9%.
With `Cc1cccc(C(=O)O/N=C(\N)Cc2ccc([N+](=O)[O-])cc2)c1` the “hERG current change (%, negative = inhibition) at 10uM” value was -64.3%.
`CN(CC(=O)Nc1ccc(Cl)cc1)C1CCCCC1` was tested, and the “hERG current change (%, negative = inhibition) at 10uM” value was -10%.
For `Cc1nc(CC(=O)N2CCN(S(=O)(=O)c3ccccc3C#N)CC2)cs1`, the “hERG current change (%, negative = inhibition) at 10uM” value was 10.3%.
`O=C(CCOc1ccccc1)Nc1ccnn1C1CCN(CCc2ccccc2)CC1` was tested, and the “hERG current change (%, negative = inhibition) at 10uM” value was -65.1%.
For `Cn1cc(C(c2ccccc2OCC(=O)O)c2cn(C)c3ccccc23)c2ccccc21`, the “hERG current change (%, negative = inhibition) at 10uM” value was 3.58%.
For `Cc1cccc(-c2nnc(SCC#N)n2-c2cccc(Cl)c2)c1`, the “hERG current change (%, negative = inhibition) at 10uM” value was -62.5%.
For `O=C(O)c1cc(C2CC2)nn1-c1ccccc1`, the “hERG current change (%, negative = inhibition) at 10uM” value was 17.5%.
With `O=C(COc1ccccc1)NNc1nc2c(F)cccc2s1` the “hERG current change (%, negative = inhibition) at 10uM” value was 32.6%.
In the case of `CCc1nc(SCc2cccnc2)c2c(=O)n(C)c(=O)n(C)c2n1`, the “hERG current change (%, negative = inhibition) at 10uM” value is reported as -10.7%.
For `Cc1ccc(S(=O)(=O)NC23CC4CC(CC(C4)C2)C3)cc1`, the “hERG current change (%, negative = inhibition) at 10uM” value was 3.97%.
With `O=C(CNC(=O)c1ccc2c(c1)OCCO2)N/N=C/c1ccc(Cl)cc1` the “hERG current change (%, negative = inhibition) at 10uM” value was 14.1%.
`CCN(CC(=O)NCc1cccs1)S(=O)(=O)c1ccc(C(C)C)cc1` was tested, and the “hERG current change (%, negative = inhibition) at 10uM” value was -53.3%.
For `C=CCNc1c2c(nc3ncnn13)CC(C)CC2` (stereo not shown), the “hERG current change (%, negative = inhibition) at 10uM” value was -14.8%.
With `COc1ccc(OC)c(CN2CCN(S(=O)(=O)c3ccc(NC(C)=O)cc3)CC2)c1.O=C(O)C(=O)O` the “hERG current change (%, negative = inhibition) at 10uM” value was -3.01%.
In the case of `CC1(C)Oc2ccc(C(=O)N3CCOCC3)cc2N(CC(=O)N2CCOCC2)C1=O`, the “hERG current change (%, negative = inhibition) at 10uM” value is reported as 18.7%.
For `CC(C)c1ccc(S(=O)(=O)N2CCN(C(=O)C3CCCC3)CC2)cc1`, the “hERG current change (%, negative = inhibition) at 10uM” value was 2.78%.
For `Cc1ccccc1N1CCN(c2ncnc3scc(-c4cccs4)c23)CC1`, the “hERG current change (%, negative = inhibition) at 10uM” value was -1.45%.
For `OCCCNc1c2ccccc2nc2ccccc12`, the “hERG current change (%, negative = inhibition) at 10uM” value was -65.6%.
With `CC(C)Cc1nnc(NC(=O)C2CC(=O)N(Cc3ccccc3)C2)s1` (stereo not shown) the “hERG current change (%, negative = inhibition) at 10uM” value was 0.385%.
With `O=C(c1ccco1)N1CCN(c2c([N+](=O)[O-])nn(-c3cccc(Cl)c3)[n+]2[O-])CC1` the “hERG current change (%, negative = inhibition) at 10uM” value was -38.1%.
In the case of `Nc1nc(N2CCN(c3ccccc3)CC2)n[nH]1`, the “hERG current change (%, negative = inhibition) at 10uM” value is reported as 4.2%.
In the case of `O=C(CSc1ccc(F)cc1)N1CCC(c2nc3ccccc3s2)CC1`, the “hERG current change (%, negative = inhibition) at 10uM” value is reported as -67.1%.
With `CCOC(=O)C(=CNNc1cccc(Cl)c1)C(=O)OCC` the “hERG current change (%, negative = inhibition) at 10uM” value was 15.5%.
With `COc1cc2c(cc1OC)-c1cc(NC3CC3)nc(=O)n1CC2` the “hERG current change (%, negative = inhibition) at 10uM” value was -24.8%.
For `Cc1ccc(-n2nc3c(=O)n(CCCC(=O)NCc4ccc(F)cc4)nc(C)c3c2C)cc1`, the “hERG current change (%, negative = inhibition) at 10uM” value was -76.5%.
For `Cn1c(=O)cc(OCCCC(=O)NCCN2CCN(c3ccccc3F)CC2)c2ccccc21`, the “hERG current change (%, negative = inhibition) at 10uM” value was -7.18%.
`C=CCN1C(=O)C2C(C(=O)NCc3ccccc3)C3(C)C=CC2(O3)C1C(=O)NC(C)(C)C` (stereo not shown) was tested, and the “hERG current change (%, negative = inhibition) at 10uM” value was 19.5%.
`Cl.Clc1ccc(CNC2CCCC2)cc1` was tested, and the “hERG current change (%, negative = inhibition) at 10uM” value was -13.1%.
